Assay results published in PubChem BioAssay (EPA / NIEHS).
Activity calls are given as the source filed them. The calls were made as follows: active = hit-call score of the fitted dose curve at least 0.9, where 1 is the maximum; inactive = score below 0.9.

What was measured:
[1] = target: Transcription factor E2F1 (Homo sapiens) (UniProt Q01094); assay: ATG_E2F_CIS: Attagene CIS-FACTORIAL HepG2 Assay for human E2F Transcription Factor 1 (AID 2282935); conditions: HepG2 Attagene cis-reporter, E2F reporter RNA transcripts; actives raise or lower the signal
Transcription factor E2F1 (Homo sapiens), sequence (Q01094 whole entry, looked up): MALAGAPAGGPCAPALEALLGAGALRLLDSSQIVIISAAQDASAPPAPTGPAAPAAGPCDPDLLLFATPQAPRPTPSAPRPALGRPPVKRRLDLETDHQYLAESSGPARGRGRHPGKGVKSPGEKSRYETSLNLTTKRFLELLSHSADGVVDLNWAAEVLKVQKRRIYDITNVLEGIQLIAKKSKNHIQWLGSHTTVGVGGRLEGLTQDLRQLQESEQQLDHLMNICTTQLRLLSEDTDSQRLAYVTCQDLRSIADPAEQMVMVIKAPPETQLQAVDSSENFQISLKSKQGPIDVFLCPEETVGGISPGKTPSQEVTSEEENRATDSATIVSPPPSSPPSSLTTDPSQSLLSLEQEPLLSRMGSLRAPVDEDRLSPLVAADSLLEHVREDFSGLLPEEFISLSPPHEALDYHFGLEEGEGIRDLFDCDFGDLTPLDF
Summary of the method: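 Fluorescent RT-PCR products, digested with HpaI for 2 h at 37 C, are separated by capillary electrophoresis. Source RNA comes from transfected HepG2 cultures treated for 24 h.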

[2] = ATG_M_61_CIS: Attagene CIS-FACTORIAL HepG2 Assay for M61 Transcription Factor (Internal Marker) (AID 2282937); conditions: HepG2 Attagene CIS-FACTORIAL M61 internal marker reporter; actives raise or lower the signal
Summary of the method: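 Endogenous transcription factor activity in HepG2 is read through transiently transfected cis-element reporter units. After 24 h dosing, RNA undergoes reverse transcription, PCR and primer extension with 6-FAM before capillary electrophoresis; DMSO-referenced bidirectional fit.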

[3] = ATG_EGR_CIS: Attagene CIS-FACTORIAL HepG2 Assay for human Early Growth Response 1 (EGR1) (AID 2282938); conditions: HepG2 Attagene CIS-FACTORIAL EGR reporter mRNA; actives raise or lower the signal
Summary of the method: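 Activity is taken as induction or loss of reporter mRNA versus DMSO, fitted bidirectionally. Transcripts from cis-regulated reporter units in transiently transfected HepG2 were measured after 24 h by RT-PCR with capillary electrophoresis.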

[4] = ATG_M_19_CIS: Attagene CIS-FACTORIAL HepG2 Assay for M19 Transcription Factor (Internal Marker) (AID 2282939); conditions: HepG2 Attagene CIS-FACTORIAL M19 internal marker reporter; actives raise or lower the signal
Summary of the method: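 Signals come from fluorescence of labelled reporter-specific PCR fragments resolved by capillary electrophoresis, following 24 h treatment of HepG2 cells transfected with cis-promoter reporter units; activity was fitted in both directions relative to DMSO.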

[5] = ATG_ERE_CIS: Attagene CIS-FACTORIAL HepG2 Assay for Estrogen Response Element (ERE) (AID 2282940); conditions: HepG2 ERE cis-reporter, Attagene RNA transcript; actives raise or lower the signal
Summary of the method: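 Fluorescence of capillary-separated, FAM-labelled reporter cDNA fragments indicates reporter mRNA levels in HepG2 cells exposed to chemicals for 24 h. Transient transfection with cis-regulated units; data fitted in both directions against DMSO.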

[6] = ATG_Ets_CIS: Attagene CIS-FACTORIAL HepG2 Assay for human Erythroblast Transformation Specific (ETS) (AID 2282941); conditions: HepG2 ETS cis-reporter transcription, actives raise or lower the signal
Summary of the method: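 Cis-regulated reporter mRNA induction in HepG2 (transient transfection), 24 h exposure, RT-PCR plus capillary electrophoresis detection; DMSO serves as negative control and baseline.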

[7] = target: Hepatocyte nuclear factor 3-beta (Homo sapiens) (UniProt Q9Y261); assay: ATG_FoxA2_CIS: Attagene CIS-FACTORIAL HepG2 Assay for human Forkhead box A2 (FOXA2) (AID 2282942); conditions: HepG2 cis-reporter transcription factor activity, 24 h; actives raise or lower the signal
Hepatocyte nuclear factor 3-beta (Homo sapiens), sequence (Q9Y261 whole entry, looked up): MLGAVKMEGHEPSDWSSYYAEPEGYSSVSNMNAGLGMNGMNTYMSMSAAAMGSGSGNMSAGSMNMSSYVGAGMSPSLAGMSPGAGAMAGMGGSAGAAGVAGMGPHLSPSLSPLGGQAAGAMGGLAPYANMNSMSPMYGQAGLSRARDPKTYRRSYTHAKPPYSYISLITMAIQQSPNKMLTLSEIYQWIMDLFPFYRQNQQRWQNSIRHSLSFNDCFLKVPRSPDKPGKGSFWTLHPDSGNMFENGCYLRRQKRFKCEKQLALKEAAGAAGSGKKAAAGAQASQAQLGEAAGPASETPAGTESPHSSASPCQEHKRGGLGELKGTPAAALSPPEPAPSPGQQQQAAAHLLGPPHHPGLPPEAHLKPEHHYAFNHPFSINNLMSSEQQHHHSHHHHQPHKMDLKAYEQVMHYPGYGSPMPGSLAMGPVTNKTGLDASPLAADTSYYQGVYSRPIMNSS
Summary of the method: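 Reporter transcript induction is measured by fluorescence after capillary electrophoresis of RT-PCR products from HepG2 cells exposed 24 h. Cis-regulated reporter units report endogenous factor activity; curves fitted both directions against DMSO.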

[8] = ATG_FoxO_CIS: Attagene CIS-FACTORIAL HepG2 Assay for human Forkhead box O (FoxO) (AID 2282943); conditions: HepG2 Attagene cis-reporter, FoxO element, mRNA; actives raise or lower the signal
Summary of the method: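 HepG2, transient MRTU transfection (cis element, endogenous TFs). Dose 24 h. TriZol RNA → oligo(dT) RT → PCR → 6-FAM primer extension → HpaI cut → CE. Gain/loss vs DMSO.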

[9] = ATG_GATA_CIS: Attagene CIS-FACTORIAL HepG2 Assay for human GATA Binding Protein (AID 2282944); conditions: HepG2 GATA cis-element reporter, Attagene multiplex mRNA; actives raise or lower the signal
Summary of the method: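 After transfecting HepG2 cells with multiple cis-regulated reporter units, chemicals are dosed for 24 h; isolated RNA undergoes RT-PCR and fluorescent labeling before capillary electrophoresis, with activity expressed against DMSO.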

[10] = ATG_GLI_CIS: Attagene CIS-FACTORIAL HepG2 Assay for human Zinc Finger Protein GLI1 (AID 2282945); conditions: HepG2, Attagene cis-factorial reporter mRNA, GLI element; actives raise or lower the signal
Summary of the method: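 Bidirectional curve fits relative to DMSO, using reporter mRNA levels from RT-PCR plus capillary electrophoresis. Cells were HepG2 transiently carrying cis-regulated reporter constructs, harvested 24 h after dosing.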

[11] = ATG_ISRE_CIS: Attagene CIS-FACTORIAL HepG2 Assay for human Interferon Regulatory Factor 1 (IRF1) binding to an Interferon-Stimulated Response Element (ISRE) (AID 2282948); conditions: HepG2 ISRE cis-reporter (Attagene), mRNA transcription readout; actives raise or lower the signal
Summary of the method: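 Multiplexed mRNA reporter readout in human liver HepG2 cells: cis-element-driven reporters transfected, compound added for 24 h, transcripts amplified, fluorescently labelled and sized by capillary electrophoresis; curve fitting bidirectional against DMSO.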

[12] = ATG_M_32_CIS: Attagene CIS-FACTORIAL HepG2 Assay for M32 Transcription Factor (Internal Marker) (AID 2282949); conditions: HepG2 Attagene cis-factorial M32 reporter, mRNA; actives raise or lower the signal;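 also: background control marker of the multiplexed CIS panel rather than a real target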
Summary of the method: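 Using DMSO as baseline, bidirectional curve fits were applied to reporter mRNA signals. These came from transiently transfected HepG2 cells exposed for 24 h, with RNA analysed by RT-PCR, FAM primer extension, HpaI digestion and CE.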

[13] = target: Hypoxia-inducible factor 1-alpha (Homo sapiens) (UniProt Q16665); assay: ATG_HIF1a_CIS: Attagene CIS-FACTORIAL HepG2 Assay for human Hypoxia Inducible Factor 1 (HIF1A) (AID 2282951); conditions: HepG2 Attagene cis-factorial HIF1a reporter transcription; actives raise or lower the signal
Hypoxia-inducible factor 1-alpha (Homo sapiens), sequence (Q16665 whole entry, looked up): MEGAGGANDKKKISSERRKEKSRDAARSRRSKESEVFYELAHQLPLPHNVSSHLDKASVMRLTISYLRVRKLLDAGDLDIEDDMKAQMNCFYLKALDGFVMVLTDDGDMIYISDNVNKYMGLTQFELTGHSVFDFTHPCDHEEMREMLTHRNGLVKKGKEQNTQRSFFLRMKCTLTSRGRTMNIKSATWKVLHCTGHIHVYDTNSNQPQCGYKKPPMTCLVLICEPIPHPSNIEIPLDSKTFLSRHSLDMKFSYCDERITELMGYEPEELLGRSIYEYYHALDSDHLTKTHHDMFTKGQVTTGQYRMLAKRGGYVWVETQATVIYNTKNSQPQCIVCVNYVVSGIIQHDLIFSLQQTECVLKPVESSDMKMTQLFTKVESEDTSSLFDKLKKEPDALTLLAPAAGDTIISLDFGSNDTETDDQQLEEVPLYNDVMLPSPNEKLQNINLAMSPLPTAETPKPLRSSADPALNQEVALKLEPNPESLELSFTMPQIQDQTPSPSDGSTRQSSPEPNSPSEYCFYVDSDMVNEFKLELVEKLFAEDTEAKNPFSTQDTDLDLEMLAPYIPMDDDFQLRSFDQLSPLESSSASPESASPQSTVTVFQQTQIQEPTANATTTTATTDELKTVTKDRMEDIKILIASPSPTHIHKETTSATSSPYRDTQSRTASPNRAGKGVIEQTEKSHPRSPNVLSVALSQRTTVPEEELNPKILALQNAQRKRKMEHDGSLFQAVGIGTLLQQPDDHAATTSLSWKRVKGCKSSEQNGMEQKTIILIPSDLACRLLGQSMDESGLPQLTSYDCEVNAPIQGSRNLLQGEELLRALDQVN
Summary of the method: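 Fluorescence intensity of capillary-separated, 6-FAM-labelled reporter amplicons gives mRNA induction in HepG2 cells carrying transfected cis-promoter reporter units; cells exposed 24 h, responses fitted up or down from DMSO.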

[14] = target: Heat shock factor protein 1 (Homo sapiens) (UniProt Q00613); assay: ATG_HSE_CIS: Attagene CIS-FACTORIAL HepG2 Assay for human Heat Shock Transcription Factor 1 (HSE) (AID 2282953); conditions: HepG2 HSE cis-reporter, Attagene RNA transcription; actives raise or lower the signal
Heat shock factor protein 1 (Homo sapiens), sequence (Q00613 whole entry, looked up, the tested form may be a part): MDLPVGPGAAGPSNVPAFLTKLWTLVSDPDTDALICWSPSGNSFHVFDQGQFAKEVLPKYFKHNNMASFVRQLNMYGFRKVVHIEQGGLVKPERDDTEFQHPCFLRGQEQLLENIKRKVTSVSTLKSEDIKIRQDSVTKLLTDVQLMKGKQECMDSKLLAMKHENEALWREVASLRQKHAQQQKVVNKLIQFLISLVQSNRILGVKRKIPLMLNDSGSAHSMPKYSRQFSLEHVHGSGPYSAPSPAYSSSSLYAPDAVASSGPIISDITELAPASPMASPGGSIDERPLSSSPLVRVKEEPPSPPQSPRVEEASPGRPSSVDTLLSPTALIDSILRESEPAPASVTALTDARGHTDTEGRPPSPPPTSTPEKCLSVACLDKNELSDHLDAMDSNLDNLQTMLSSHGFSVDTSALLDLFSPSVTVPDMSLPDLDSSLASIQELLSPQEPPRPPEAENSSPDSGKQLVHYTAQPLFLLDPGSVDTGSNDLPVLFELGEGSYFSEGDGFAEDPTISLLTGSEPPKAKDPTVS
Summary of the method: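 Endogenous transcription factor activity captured via cis-promoter reporter units transfected into HepG2; treatment lasted 24 h. Fluorescence intensity of reporter fragments analysed with bidirectional curve fitting, DMSO baseline.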

[15] = ATG_MRE_CIS: Attagene CIS-FACTORIAL HepG2 Assay for human Metal Responsive Element (MRE) (AID 2282954); conditions: HepG2 MRE cis-reporter transcription, Attagene multiplex; actives raise or lower the signal
Summary of the method: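 Multiplexed cis-reporter assay in human HepG2 liver cells, 24 h incubation with test chemical. Reporter transcripts measured by RT-PCR and capillary electrophoresis; values from bidirectional curve fitting versus DMSO.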

Measured: outcome

C=C(C)C(N)=O
inactive: [1] | [2] | [3] | [4] | [5] | [6] | [7] | [8] | [9] | [10] | [11] | [12] | [13] | [14] | [15]
